About 8,800 targets were measured; listed, in parts, are those with a hit and a random draw of the rest. About 0.5% of all pairs of compound and target were hits.
What was measured:
Experiment in all cases: log2 fold change, soluble protein after heating vs DMSO (PISA); higher = thermal stabilisation; K562 lysate, 10 uM; active = over 0.2 and 3.5 SD of the protein, either way, in both replicates (recomputed)
[1] = compound: CCCS(=O)(=O)Nc1ccc(F)c(C(=O)c2c[nH]c3ncc(-c4ccc(Cl)cc4)cc23)c1F [vemurafenib]
Outline: (§1)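 Dounce homogenisation of K562 pellets in PBS pH 7.4 with 1 mM MgCl2 produced a crude extract, used at 1 mg/mL protein. Exposure to 10 μM compound lasted 30 min, and aliquots were then heated for 3 min across 48°C-58°C, pooled and brought to 0.5% NP-40 at 4°C. The supernatant after 21,000xg for 90 min was quantified by TMTpro 16plex LC-MS/MS with channel sums equalised. Duplicate values are given as log-two fold change in thermal stability relative to solvent controls.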

[2] = compound: CCCS(=O)(=O)Nc1ccc(F)c(C(=O)c2c[nH]c3ncc(Cl)cc23)c1F
Outline: as §1

[3] = compound: CCN(CCCOc1ccc2c(Nc3cc(CC(=O)Nc4cccc(F)c4)[nH]n3)ncnc2c1)CCOP(=O)(O)O [barasertib]
Outline: as §1

[4] = compound: CC[C@@H]1C(=O)N(C)c2cnc(Nc3ccc(C(=O)NC4CCN(C)CC4)cc3OC)nc2N1C1CCCC1
Outline: as §1

[5] = compound: CC[C@@H]1C(=O)N(C)c2cnc(Nc3ccc(C(=O)N[C@H]4CC[C@H](N5CCN(CC6CC6)CC5)CC4)cc3OC)nc2N1C(C)C [volasertib]
Outline: as §1

[6] = compound: CCn1c(C(=O)N(C2CC2)C2CC2)cc2c3c(ncn3C)c(Nc3cc(C)n(C)n3)nc21
Outline: as §1

[7] = compound: CCn1cc(-c2ccnc3[nH]c(-c4cccc(CN(C)C)c4)cc23)c(-c2ccc(NC(=O)N(C)C)cc2)n1
Outline: as §1

[8] = compound: CN1CCC(CNc2ccc3ncc(-c4cccc(OC(F)(F)F)c4)n3n2)CC1
Outline: as §1

[9] = compound: CN1CCN(CCOc2cc(OC3CCOCC3)c3c(Nc4c(Cl)ccc5c4OCO5)ncnc3c2)CC1 [saracatinib]
Outline: as §1

[10] = compound: CN1CCN(c2nc(C3=C(c4c[nH]c5ccccc45)C(=O)NC3=O)c3ccccc3n2)CC1 [sotrastaurin]
Outline: as §1

[11] = compound: CN1CC[C@H](c2c(O)cc(O)c3c(=O)cc(-c4ccccc4Cl)oc23)[C@H](O)C1 [alvocidib]
Outline: as §1

[12] = compound: CN1CCc2c(c3ccccc3n2Cc2ccc(C(=O)NO)cc2)C1 [Tubastatin A]
Outline: as §1

[13] = compound: CNC(=O)C1=CC=CC=C1NC2=NC(=NC=C2Cl)NC3=C(C=C(C=C3)N4CCOCC4)OC
Outline: as §1

[14] = compound: CNC(=O)c1ccc(Nc2ncc(C(F)(F)F)c(NCc3nccnc3N(C)S(C)(=O)=O)n2)cc1 [defactinib]
Outline: as §1

[15] = compound: CNc1nc(-c2ccc3c(N)n[nH]c3c2)cc(N2C[C@@H](C(=O)NC3CCCCC3)CC[C@H]2C)n1
Outline: as §1

[16] = compound: COC(=O)N[C@@H](C)CNc1nccc(-c2cn(C(C)C)nc2-c2cc(Cl)cc(NS(C)(=O)=O)c2F)n1 [encorafenib]
Outline: as §1

[17] = compound: COC(=O)[C@H](CCSC)NC(=O)C1=C(C=C(C=C1)NC[C@H](CS)N)C2=CC=CC=C2
Outline: as §1

[18] = compound: COc1cc(Nc2ncc3c(n2)-c2ccc(Cl)cc2C(c2c(F)cccc2OC)=NC3)ccc1C(=O)O [alisertib]
Outline: as §1

[19] = compound: COc1cc2nc(-c3cc(F)ccc3O)nc(N[C@@H]3CNC[C@H]3C(C)(C)O)c2cc1OC
Outline: as §1

[20] = compound: COc1cc2ncnc(Nc3ccc(F)c(Cl)c3)c2cc1OCCCN1CCOCC1 [gefitinib]
Outline: as §1

Measured: log2 fold change

RBM8A (UniProt Q9Y5S9)
inactive: [1] -0.086 | [2] -0.045 | [3] 0.027 | [4] -0.091 | [5] -0.016 | [6] 0.047 | [7] 0.35 | [8] -0.198 | [9] -0.043 | [10] 0.047 | [11] 0.086 | [12] 0.024 | [13] -0.024 | [14] 0.017 | [15] -0.256 | [16] 0.002 | [17] -0.069 | [18] 0 | [19] -0.062 | [20] -0.024

RPS9 (UniProt P46781)
inactive: [1] -0.037 | [2] -0.01 | [3] -0.003 | [4] -0.074 | [5] -0.005 | [6] 0.03 | [8] -0.063 | [9] 0 | [10] -0.023 | [11] 0.053 | [12] 0.006 | [13] -0.036 | [14] -0.064 | [15] 0.006 | [16] -0.022 | [17] 0.065 | [18] 0.004 | [19] -0.003 | [20] -0.033
active: [7] 0.302

RPTOR (UniProt Q8N122)
UniProt Q8N122, sequence (Q8N122 whole entry, looked up): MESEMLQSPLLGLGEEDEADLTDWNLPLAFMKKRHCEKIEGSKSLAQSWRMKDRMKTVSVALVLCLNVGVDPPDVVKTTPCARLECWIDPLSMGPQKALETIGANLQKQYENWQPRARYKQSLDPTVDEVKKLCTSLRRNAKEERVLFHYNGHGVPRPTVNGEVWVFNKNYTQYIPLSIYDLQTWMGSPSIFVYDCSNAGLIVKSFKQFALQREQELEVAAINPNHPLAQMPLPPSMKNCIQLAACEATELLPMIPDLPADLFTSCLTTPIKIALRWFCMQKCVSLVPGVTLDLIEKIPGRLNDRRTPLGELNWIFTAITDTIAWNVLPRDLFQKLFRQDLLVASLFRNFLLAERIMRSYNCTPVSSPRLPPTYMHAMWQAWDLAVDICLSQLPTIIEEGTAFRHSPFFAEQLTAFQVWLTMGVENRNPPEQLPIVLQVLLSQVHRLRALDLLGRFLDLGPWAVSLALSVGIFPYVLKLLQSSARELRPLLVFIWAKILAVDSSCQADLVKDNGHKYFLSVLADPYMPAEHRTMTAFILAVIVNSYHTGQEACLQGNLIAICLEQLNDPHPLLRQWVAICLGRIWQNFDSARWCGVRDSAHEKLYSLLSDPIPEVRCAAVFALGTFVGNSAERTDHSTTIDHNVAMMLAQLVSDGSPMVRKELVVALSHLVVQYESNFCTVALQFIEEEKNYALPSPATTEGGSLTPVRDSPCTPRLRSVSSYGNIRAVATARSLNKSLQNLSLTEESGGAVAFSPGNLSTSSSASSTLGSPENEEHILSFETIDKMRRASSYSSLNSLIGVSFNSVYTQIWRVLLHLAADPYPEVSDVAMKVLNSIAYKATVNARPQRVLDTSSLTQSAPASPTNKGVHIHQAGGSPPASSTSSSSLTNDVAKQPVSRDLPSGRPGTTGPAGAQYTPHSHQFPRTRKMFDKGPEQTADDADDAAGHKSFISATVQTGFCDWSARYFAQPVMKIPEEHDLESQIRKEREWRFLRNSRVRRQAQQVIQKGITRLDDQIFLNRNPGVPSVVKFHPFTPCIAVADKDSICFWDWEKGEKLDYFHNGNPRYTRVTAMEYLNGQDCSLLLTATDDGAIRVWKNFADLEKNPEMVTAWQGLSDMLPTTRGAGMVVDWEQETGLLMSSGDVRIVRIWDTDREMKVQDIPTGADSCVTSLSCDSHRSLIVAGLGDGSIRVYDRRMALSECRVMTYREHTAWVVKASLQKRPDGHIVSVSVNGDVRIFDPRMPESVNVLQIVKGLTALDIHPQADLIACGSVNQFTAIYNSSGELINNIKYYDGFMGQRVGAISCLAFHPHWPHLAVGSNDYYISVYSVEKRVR
inactive: [1] -0.028 | [2] 0.022 | [3] 0.052 | [4] -0.024 | [5] -0.046 | [6] 0.038 | [7] 0.018 | [8] -0.039 | [9] 0 | [10] 0.046 | [11] 0.008 | [12] -0.11 | [13] 0.036 | [14] 0 | [15] -0.048 | [16] -0.004 | [17] -0.007 | [18] -0.012 | [19] -0.005 | [20] -0.007

RPL28 (UniProt P46779)
active: [7] 0.278
inactive: [1] 0 | [2] -0.016 | [3] -0.049 | [4] -0.001 | [5] 0.006 | [6] -0.017 | [8] -0.066 | [9] -0.011 | [10] -0.038 | [11] 0.03 | [12] 0.006 | [13] -0.009 | [14] -0.018 | [15] 0.036 | [16] 0.012 | [17] -0.014 | [18] 0.011 | [19] -0.005 | [20] -0.058

RABL3 (UniProt Q5HYI8)
UniProt Q5HYI8, sequence (Q5HYI8 whole entry, looked up): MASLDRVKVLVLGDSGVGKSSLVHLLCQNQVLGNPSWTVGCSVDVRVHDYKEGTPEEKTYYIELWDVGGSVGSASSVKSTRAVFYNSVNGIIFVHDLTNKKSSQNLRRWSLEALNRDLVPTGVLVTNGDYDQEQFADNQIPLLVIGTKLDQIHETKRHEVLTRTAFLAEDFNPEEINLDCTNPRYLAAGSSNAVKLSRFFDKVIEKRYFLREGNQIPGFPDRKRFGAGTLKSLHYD
inactive: [1] 0.043 | [2] 0.024 | [3] 0.033 | [4] -0.072 | [5] -0.045 | [6] 0.632 | [7] -0.045 | [8] -0.032 | [9] 0.018 | [10] 0.069 | [11] -0.023 | [12] -0.193 | [13] 0.154 | [14] 0 | [15] -0.021 | [16] 0.02 | [17] -0.01 | [18] -0.036 | [19] -0.038 | [20] 0.005

RPL8 (UniProt P62917)
inactive: [1] -0.055 | [2] 0.013 | [3] -0.042 | [4] -0.09 | [5] -0.012 | [6] 0.021 | [7] 0.208 | [8] -0.014 | [9] -0.009 | [10] -0.038 | [11] 0.007 | [12] 0.023 | [13] 0.02 | [14] 0.038 | [15] 0.104 | [16] 0.022 | [17] -0.046 | [18] 0.018 | [19] -0.008 | [20] 0.011

RMC1 (UniProt Q96DM3)
UniProt Q96DM3, sequence (Q96DM3 whole entry, looked up): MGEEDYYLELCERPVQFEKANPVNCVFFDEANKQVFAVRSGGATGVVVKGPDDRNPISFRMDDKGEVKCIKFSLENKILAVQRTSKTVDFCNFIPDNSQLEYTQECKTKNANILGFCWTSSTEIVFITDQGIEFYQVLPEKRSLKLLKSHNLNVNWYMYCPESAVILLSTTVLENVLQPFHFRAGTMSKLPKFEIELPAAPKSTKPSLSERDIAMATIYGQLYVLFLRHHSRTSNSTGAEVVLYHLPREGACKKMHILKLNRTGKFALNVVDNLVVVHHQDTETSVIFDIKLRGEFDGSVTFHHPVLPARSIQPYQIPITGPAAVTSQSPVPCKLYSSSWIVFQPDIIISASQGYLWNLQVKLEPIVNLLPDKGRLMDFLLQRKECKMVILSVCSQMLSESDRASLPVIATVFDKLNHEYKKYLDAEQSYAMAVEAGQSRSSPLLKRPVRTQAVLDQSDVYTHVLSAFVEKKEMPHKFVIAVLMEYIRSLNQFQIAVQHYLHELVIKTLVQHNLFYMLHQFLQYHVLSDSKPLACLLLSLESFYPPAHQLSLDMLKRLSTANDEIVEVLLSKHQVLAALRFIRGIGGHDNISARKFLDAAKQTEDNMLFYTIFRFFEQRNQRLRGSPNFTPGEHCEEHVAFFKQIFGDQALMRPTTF
inactive: [1] 0.009 | [2] 0.029 | [3] 0.003 | [4] 0.028 | [5] -0.044 | [6] -0.02 | [7] 0 | [8] 0.024 | [9] 0.018 | [10] -0.015 | [11] -0.041 | [12] -0.019 | [13] 0.019 | [14] 0.049 | [15] -0.019 | [16] 0.012 | [17] -0.023 | [18] 0 | [19] -0.001 | [20] 0.005

RINT1 (UniProt Q6NUQ1)
UniProt Q6NUQ1, sequence (Q6NUQ1 whole entry, looked up): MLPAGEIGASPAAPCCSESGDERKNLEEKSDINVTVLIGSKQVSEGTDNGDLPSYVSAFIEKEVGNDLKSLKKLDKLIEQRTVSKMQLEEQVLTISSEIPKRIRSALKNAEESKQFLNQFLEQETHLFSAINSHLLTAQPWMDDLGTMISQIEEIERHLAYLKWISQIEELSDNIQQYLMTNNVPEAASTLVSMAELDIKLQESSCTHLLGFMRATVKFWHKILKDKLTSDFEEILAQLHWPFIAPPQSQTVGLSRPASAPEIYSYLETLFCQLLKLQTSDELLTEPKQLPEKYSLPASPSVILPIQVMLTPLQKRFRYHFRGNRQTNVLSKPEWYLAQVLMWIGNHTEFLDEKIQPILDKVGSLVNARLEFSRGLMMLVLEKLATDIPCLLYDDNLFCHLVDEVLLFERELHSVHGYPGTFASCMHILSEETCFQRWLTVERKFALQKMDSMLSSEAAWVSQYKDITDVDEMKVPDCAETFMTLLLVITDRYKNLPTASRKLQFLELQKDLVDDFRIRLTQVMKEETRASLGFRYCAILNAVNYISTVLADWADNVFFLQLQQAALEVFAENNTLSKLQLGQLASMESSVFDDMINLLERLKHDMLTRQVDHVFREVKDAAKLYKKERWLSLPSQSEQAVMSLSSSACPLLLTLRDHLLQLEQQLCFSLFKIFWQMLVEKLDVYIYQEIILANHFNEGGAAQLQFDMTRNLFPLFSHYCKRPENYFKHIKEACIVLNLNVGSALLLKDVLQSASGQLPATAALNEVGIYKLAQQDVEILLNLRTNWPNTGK
inactive: [1] 0.065 | [2] 0.022 | [3] 0.095 | [4] -0.055 | [5] -0.113 | [6] 0.088 | [7] -0.048 | [8] -0.044 | [9] 0.095 | [10] 0.058 | [11] 0.041 | [12] -0.083 | [13] 0.011 | [14] 0.047 | [15] -0.072 | [16] 0.01 | [17] -0.017 | [18] -0.086 | [19] 0.065 | [20] 0.035

RPS6KB1 (UniProt P23443)
UniProt P23443, sequence (P23443 whole entry, looked up): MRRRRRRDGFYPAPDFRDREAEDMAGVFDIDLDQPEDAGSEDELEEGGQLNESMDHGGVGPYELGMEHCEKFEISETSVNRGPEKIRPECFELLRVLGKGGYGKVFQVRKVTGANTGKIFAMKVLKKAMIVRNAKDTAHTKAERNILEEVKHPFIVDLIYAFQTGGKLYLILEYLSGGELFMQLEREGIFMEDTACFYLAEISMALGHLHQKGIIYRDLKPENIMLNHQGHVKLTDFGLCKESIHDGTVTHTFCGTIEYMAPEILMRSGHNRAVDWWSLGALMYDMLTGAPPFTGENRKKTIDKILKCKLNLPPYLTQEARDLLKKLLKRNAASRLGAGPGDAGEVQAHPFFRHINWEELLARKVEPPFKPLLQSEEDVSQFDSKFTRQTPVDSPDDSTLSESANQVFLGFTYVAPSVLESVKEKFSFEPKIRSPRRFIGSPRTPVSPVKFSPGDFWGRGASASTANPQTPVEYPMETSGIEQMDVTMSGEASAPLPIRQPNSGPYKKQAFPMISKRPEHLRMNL
inactive: [1] -0.052 | [2] -0.001 | [3] 0.068 | [4] -0.109 | [5] -0.041 | [6] 0.078 | [7] -0.155 | [8] 0.185 | [9] -0.022 | [10] 0.074 | [11] -0.021 | [12] -0.184 | [13] 0.115 | [14] 0.094 | [15] -0.013 | [16] -0.039 | [17] 0.218 | [18] -0.02 | [19] 0.166 | [20] 0.062

REEP5 (UniProt Q00765)
UniProt Q00765, sequence (Q00765 whole entry, looked up): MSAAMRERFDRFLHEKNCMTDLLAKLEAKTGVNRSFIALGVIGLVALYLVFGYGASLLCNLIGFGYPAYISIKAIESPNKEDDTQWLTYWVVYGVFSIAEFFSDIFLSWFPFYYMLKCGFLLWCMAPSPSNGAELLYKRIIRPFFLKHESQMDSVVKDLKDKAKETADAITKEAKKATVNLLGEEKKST
active: [17] 0.263
inactive: [1] -0.008 | [2] -0.006 | [3] -0.008 | [4] 0.073 | [5] 0.023 | [6] 0.027 | [7] -0.051 | [8] 0.026 | [9] 0.017 | [10] -0.02 | [11] -0.054 | [12] -0.004 | [13] -0.056 | [14] 0.04 | [15] 0.035 | [16] 0.001 | [18] -0.009 | [19] 0.001 | [20] -0.092

RABEPK (UniProt Q7Z6M1)
UniProt Q7Z6M1, sequence (Q7Z6M1 whole entry, looked up): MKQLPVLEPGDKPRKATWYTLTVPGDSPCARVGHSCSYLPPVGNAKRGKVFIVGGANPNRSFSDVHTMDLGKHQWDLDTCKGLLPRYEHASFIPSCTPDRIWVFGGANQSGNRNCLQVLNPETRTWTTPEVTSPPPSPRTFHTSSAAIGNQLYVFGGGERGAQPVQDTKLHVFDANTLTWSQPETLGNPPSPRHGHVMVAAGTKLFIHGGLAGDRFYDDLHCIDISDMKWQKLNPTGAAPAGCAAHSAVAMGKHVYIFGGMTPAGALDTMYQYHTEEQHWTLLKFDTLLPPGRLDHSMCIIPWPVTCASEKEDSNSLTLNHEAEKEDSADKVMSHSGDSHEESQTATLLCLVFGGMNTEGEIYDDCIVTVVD
inactive: [1] -0.024 | [2] 0.003 | [3] -0.066 | [4] 0.014 | [5] -0.006 | [6] -0.021 | [7] 0.015 | [8] 0.011 | [9] -0.02 | [10] -0.028 | [11] 0.03 | [12] -0.048 | [13] 0.004 | [14] 0.014 | [15] -0.025 | [16] 0.004 | [17] 0.032 | [18] 0.002 | [19] 0 | [20] 0.01

RASA3 (UniProt Q14644)
UniProt Q14644, sequence (Q14644 whole entry, looked up): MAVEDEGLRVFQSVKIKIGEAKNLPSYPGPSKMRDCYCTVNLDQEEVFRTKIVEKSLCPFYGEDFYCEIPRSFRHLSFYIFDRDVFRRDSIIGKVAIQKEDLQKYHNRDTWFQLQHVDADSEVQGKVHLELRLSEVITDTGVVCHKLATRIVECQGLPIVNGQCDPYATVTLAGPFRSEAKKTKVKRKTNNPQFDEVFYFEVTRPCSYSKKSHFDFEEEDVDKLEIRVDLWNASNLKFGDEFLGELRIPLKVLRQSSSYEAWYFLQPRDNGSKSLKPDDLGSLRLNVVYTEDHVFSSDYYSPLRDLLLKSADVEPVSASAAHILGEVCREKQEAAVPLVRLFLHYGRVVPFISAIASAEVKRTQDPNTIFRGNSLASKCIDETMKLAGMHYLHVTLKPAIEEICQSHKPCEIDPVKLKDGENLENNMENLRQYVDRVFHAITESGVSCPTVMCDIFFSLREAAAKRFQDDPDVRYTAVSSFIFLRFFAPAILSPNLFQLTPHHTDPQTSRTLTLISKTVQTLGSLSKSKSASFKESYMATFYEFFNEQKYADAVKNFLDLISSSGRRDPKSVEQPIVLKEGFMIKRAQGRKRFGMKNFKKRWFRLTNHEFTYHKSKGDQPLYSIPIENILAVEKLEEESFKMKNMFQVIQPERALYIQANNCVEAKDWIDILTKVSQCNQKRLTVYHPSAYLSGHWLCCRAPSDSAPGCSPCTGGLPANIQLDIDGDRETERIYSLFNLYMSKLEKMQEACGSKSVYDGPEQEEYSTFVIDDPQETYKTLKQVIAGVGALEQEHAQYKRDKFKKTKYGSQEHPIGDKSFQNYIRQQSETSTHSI
inactive: [1] -0.008 | [2] 0.009 | [3] 0.107 | [4] -0.1 | [5] -0.082 | [6] -0.058 | [7] 0.105 | [8] 0.298 | [9] -0.003 | [10] 0.048 | [11] -0.089 | [12] -0.246 | [13] 0 | [14] 0.052 | [15] -0.118 | [16] -0.005 | [17] 0.082 | [18] -0.006 | [19] 0.032 | [20] -0.043

RTN4IP1 (UniProt Q8WWV3)
inactive: [1] -0.02 | [2] 0.047 | [3] -0.049 | [4] -0.018 | [5] -0.014 | [6] -0.007 | [7] 0.058 | [8] -0.106 | [9] -0.048 | [10] 0.015 | [11] 0.042 | [12] -0.079 | [13] 0.036 | [14] -0.014 | [15] 0 | [16] -0.021 | [17] 0.003 | [18] -0.111 | [19] 0.019 | [20] 0.196

RBBP7 isoform 2 (UniProt Q16576)
active: [7] -0.274
inactive: [1] -0.064 | [2] -0.007 | [3] -0.042 | [4] -0.057 | [5] 0.022 | [6] 0.047 | [8] 0.088 | [9] 0.001 | [10] 0.032 | [11] -0.005 | [12] -0.004 | [13] -0.021 | [14] -0.023 | [15] -0.028 | [16] 0.03 | [17] -0.034 | [18] 0.03 | [19] -0.003 | [20] 0.002

RABGGTB (UniProt P53611)
inactive: [1] -0.022 | [2] 0.058 | [3] 0.096 | [4] -0.034 | [5] 0.008 | [6] -0.031 | [7] 0.151 | [8] -0.033 | [9] -0.017 | [10] 0.037 | [11] -0.015 | [12] -0.043 | [13] -0.025 | [14] 0.031 | [15] -0.021 | [16] 0.044 | [17] 0.065 | [18] 0.005 | [19] 0.002 | [20] -0.002

RPAP1 (UniProt Q9BWH6)
inactive: [1] -0.008 | [2] -0.012 | [3] 0.012 | [4] -0.028 | [5] -0.053 | [6] 0 | [7] -0.031 | [8] 0.008 | [9] 0.02 | [10] 0.01 | [11] -0.001 | [12] -0.077 | [13] 0.016 | [14] -0.006 | [15] 0.007 | [16] 0.019 | [17] -0.069 | [18] 0.013 | [19] 0.027 | [20] -0.007

Reference: the supplement of paper PMC10849652
